Results: PubChem BioAssay (EPA / NIEHS)
The source made the active and inactive calls. How the source made its calls: active means hit-call score of the fitted dose curve at least 0.9, where 1 is the maximum; inactive means score below 0.9.

Assays:
[1] = read-out: Interleukin-8 (IL8), CXCL8 (gene 3576); assay: BSK_CASM3C_IL8: BioMAP Diversity Plus: CASM3C Assay for Interleukin-8 (IL8) Biomarker Activity (AID 2283042); settings: primary human coronary artery smooth muscle cells; actives raise or lower the signal;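 further: IL-8 protein level quantified by ELISA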
[2] = read-out: Human Leukocyte Antigen - DR isotype (HLADR), HLA-DRA (gene 3122); assay: BSK_CASM3C_HLADR: BioMAP Diversity Plus: CASM3C Assay for Human Leukocyte Antigen - DR isotype (HLADR) Biomarker Activity (AID 2283043); settings: primary human coronary artery smooth muscle cells; actives raise or lower the signal;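 further: cell-surface HLA-DR protein level quantified by ELISA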
[3] = read-out: Macrophage colony-stimulating factor (MCSF), CSF1 (gene 1435); assay: BSK_CASM3C_MCSF: BioMAP Diversity Plus: CASM3C Assay for Macrophage colony-stimulating factor (MCSF) Biomarker Activity (AID 2283044); settings: primary human coronary artery smooth muscle cells; actives raise or lower the signal;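 further: M-CSF protein amount quantified by ELISA after 24 h exposure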
[4] = read-out: Low-density lipoprotein receptor (LDLR), LDLR (gene 3949); assay: BSK_CASM3C_LDLR: BioMAP Diversity Plus: CASM3C Assay for Low-density lipoprotein receptor (LDLR) Biomarker Activity (AID 2283045); settings: primary human coronary artery smooth muscle cells; actives raise or lower the signal;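 further: LDLR protein level on the cell surface quantified by ELISA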
[5] = read-out: Monocyte Chemoattractant Protein-1 (MCP1), CCL2 (gene 6347); assay: BSK_CASM3C_MCP1: BioMAP Diversity Plus: CASM3C Assay for Monocyte Chemoattractant Protein-1 (MCP1) Biomarker Activity (AID 2283046); settings: primary human coronary artery smooth muscle cells; actives raise or lower the signal;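 further: MCP-1 level quantified by ELISA 24 h after dosing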
[6] = BSK_CASM3C_Proliferation: Cell Proliferation Assessment in the BioMAP Diversity Plus: CASM3C Assay (AID 2283047); settings: primary human coronary artery smooth muscle cells;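 further: sulforhodamine B total protein stain as relative cell number at 560 nm; sub-confluent cells exposed 48 h before staining; fitted both ways against DMSO so gain or loss of cell number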
[7] = read-out: Monokine induced gamma interferon (MIG), CXCL9 (gene 4283); assay: BSK_CASM3C_MIG: BioMAP Diversity Plus: CASM3C Assay for Monokine induced gamma interferon (MIG) Biomarker Activity (AID 2283048); settings: primary human coronary artery smooth muscle cells; actives raise or lower the signal;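 further: MIG protein level measured by ELISA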
[8] = read-out: serum amyloid A (SAA), SAA1 (gene 6288); assay: BSK_CASM3C_SAA: BioMAP Diversity Plus: CASM3C Assay for serum amyloid A (SAA) Biomarker Activity (AID 2283049); settings: primary human coronary artery smooth muscle cells; actives raise or lower the signal;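 further: SAA protein level quantified by ELISA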
[9] = BSK_CASM3C_SRB: Viability Assessment in the BioMAP Diversity Plus: CASM3C Assay (AID 2283050); settings: primary human coronary artery smooth muscle cells;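 further: total protein by SRB staining as cytotoxicity measure in parallel cultures; cells exposed to compound for 24 h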
[10] = read-out: Thrombomodulin, THBD (gene 7056); assay: BSK_CASM3C_Thrombomodulin: BioMAP Diversity Plus: CASM3C Assay for Thrombomodulin Biomarker Activity (AID 2283051); settings: primary human coronary artery smooth muscle cells; actives raise or lower the signal;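 further: thrombomodulin protein level measured by ELISA 24 h after dosing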
[11] = read-out: Tissue Factor, F3 (gene 2152); assay: BSK_CASM3C_TissueFactor: BioMAP Diversity Plus: CASM3C Assay for Tissue Factor Biomarker Activity (AID 2283052); settings: primary human coronary artery smooth muscle cells; actives raise or lower the signal;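 further: cell surface tissue factor protein level read by ELISA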
[12] = read-out: Interferon-gamma inducible Protein 10 (IP10), CXCL10 (gene 3627); assay: BSK_hDFCGF_IP10: BioMAP Diversity Plus: hDFCGF Assay for Interferon-gamma inducible Protein 10 (IP10) Biomarker Activity (AID 2283053); settings: primary human foreskin fibroblasts; actives raise or lower the signal
In short: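 Chemical-treated human skin fibroblasts (primary) were sampled at 24 h for IP-10 by ELISA. Both increases and decreases relative to DMSO were scored.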

[13] = read-out: Urokinase-type plasminogen activator receptor (uPAR), PLAUR (gene 5329); assay: BSK_CASM3C_uPAR: BioMAP Diversity Plus: CASM3C Assay for Urokinase-type plasminogen activator receptor (uPAR) Biomarker Activity (AID 2283054); settings: primary human coronary artery smooth muscle cells; actives raise or lower the signal;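 further: cell-surface uPAR protein level quantified by ELISA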
[14] = read-out: Vascular cell adhesion molecule 1 (VCAM1), VCAM1 (gene 7412); assay: BSK_CASM3C_VCAM1: BioMAP Diversity Plus: CASM3C Assay for Vascular cell adhesion molecule 1 (VCAM1) Biomarker Activity (AID 2283055); settings: primary human coronary artery smooth muscle cells; actives raise or lower the signal;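 further: VCAM-1 protein level quantified by ELISA on the cells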
[15] = read-out: Collagen III, COL3A1 (gene 1281); assay: BSK_hDFCGF_CollagenIII: BioMAP Diversity Plus: hDFCGF Assay for Collagen III Biomarker Activity (AID 2283056); settings: primary human foreskin fibroblasts; actives raise or lower the signal
In short: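 ELISA readout of Collagen III in human dermal (foreskin) fibroblasts, taken 24 h post-treatment. Gain or loss relative to DMSO vehicle fitted in both directions.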

[16] = read-out: Epidermal growth factor receptor (EGFR), EGFR (gene 1956); assay: BSK_hDFCGF_EGFR: BioMAP Diversity Plus: hDFCGF Assay for Epidermal growth factor receptor (EGFR) Biomarker Activity (AID 2283057); settings: primary human foreskin fibroblasts; actives raise or lower the signal
In short: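 Cell-based multiplexed assay in primary human foreskin fibroblasts. EGFR is read by ELISA 24 h after treatment and compared with DMSO controls.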

[17] = read-out: Interleukin-8 (IL8), CXCL8 (gene 3576); assay: BSK_hDFCGF_IL8: BioMAP Diversity Plus: hDFCGF Assay for Interleukin-8 (IL8) Biomarker Activity (AID 2283058); settings: primary human foreskin fibroblasts; actives raise or lower the signal
In short: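 IL-8 levels read by ELISA at 24 hours after dosing human skin fibroblast cultures. Parallel SRB staining assessed overt cytotoxicity, and gain or loss of signal was fitted against DMSO control.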

[18] = BSK_hDFCGF_Proliferation: Cell Proliferation Assessment in the BioMAP Diversity Plus: hDFCGF Assay (AID 2283059); settings: primary human foreskin fibroblasts;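 further: curves fitted for both rise and fall of signal versus DMSO baseline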
In short: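 Steps: dose primary human dermal fibroblasts (foreskin); […] fix in 10% TCA; stain with 0.1% SRB; read 560 nm; fit gain or loss of signal against DMSO.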

[19] = read-out: Macrophage colony-stimulating factor (MCSF), CSF1 (gene 1435); assay: BSK_hDFCGF_MCSF: BioMAP Diversity Plus: hDFCGF Assay for Macrophage colony-stimulating factor (MCSF) Biomarker Activity (AID 2283060); settings: primary human foreskin fibroblasts; actives raise or lower the signal
In short: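 M-CSF levels read by ELISA at 24 h post-dosing in human skin fibroblasts. Parallel cultures stained with SRB assessed cytotoxicity at the same time point; response fitted in both directions against the DMSO baseline.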

[20] = BSK_hDFCGF_SRB: Viability Assessment in the BioMAP Diversity Plus: hDFCGF Assay (AID 2283061); settings: primary human foreskin fibroblasts;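 further: cells exposed to compound for 24 h before the read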
In short: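 Viability was read as total protein: after 10% TCA fixation, wells were stained with 0.1% sulforhodamine B and read at 560 nm. Primary human foreskin fibroblasts were dosed for 24 h, with bidirectional fitting versus DMSO.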

Measured: AC50

CC(C)(C)c1ccc(O)c(C(C)(C)C)c1
active: [1] 27.2 µM | [2] 9.55 µM | [3] 13.2 µM | [4] 12.3 µM | [5] 13.7 µM | [6] 11.4 µM | [7] 15.3 µM | [8] 12.4 µM | [9] 26.7 µM | [10] 35.9 µM | [11] 20 µM | [12] 10.1 µM | [13] 7.58 µM | [14] 29.1 µM | [15] 8.81 µM | [16] 13.2 µM | [17] 12.5 µM | [18] 11.4 µM | [19] 8.8 µM | [20] 11.9 µM

CCCOc1sc(C(=O)N2CCC(c3cc(CN)ccc3F)CC2)c(C)c1Br
active: [1] 15.4 µM | [2] 4.87 µM | [3] 9.62 µM | [4] 27.1 µM | [5] 17.5 µM | [6] 7.94 µM | [7] 27.8 µM | [8] 11.9 µM | [9] 12.9 µM | [10] 32.6 µM | [11] 10.8 µM | [12] 10.4 µM | [13] 8.94 µM | [14] 18.6 µM | [15] 7.98 µM | [16] 5.12 µM | [17] 7.73 µM | [18] 3.1 µM | [19] 6.92 µM | [20] 6.53 µM

CC(=O)NC1(c2cccc(F)c2)CCN(CC[C@@]2(c3ccc(Cl)c(Cl)c3)CN(c3ccccc3)C(=O)CO2)CC1
inactive: [1] | [3] | [5] | [7] | [8] | [11] | [14] | [16]
active: [2] 28.2 µM | [4] 4.58 µM | [6] 27.3 µM | [9] 23.8 µM | [10] 26.1 µM | [12] 28.2 µM | [13] 16.6 µM | [15] 6.66 µM | [17] 25.9 µM | [18] 13.4 µM | [19] 24.5 µM | [20] 24.5 µM

C#C[C@]1(O)CC[C@H]2[C@@H]3CCC4=CC(=O)CC[C@@H]4[C@H]3CC[C@@]21C
inactive: [1] | [2] | [3] | [4] | [5] | [7] | [8] | [9] | [10] | [11] | [12] | [13] | [14] | [15] | [16] | [17] | [18] | [19] | [20]

CCCCCCCCOC(=O)CCCCCCCCC(=O)OCCCCCCCC
inactive: [1] | [2] | [3] | [4] | [5] | [6] | [7] | [8] | [9] | [10] | [11] | [12] | [13] | [14] | [15] | [16] | [17] | [18] | [19] | [20]

CCc1nn(C2CCCCC2)c2cc(C3(C#N)CCC(C(=O)O)CC3)ccc12 (centres undefined)
active: [2] 4.52 µM | [3] 0.657 µM | [4] 1.47 µM | [5] 7.23 µM | [6] 4.09 µM | [7] 13.1 µM | [12] 4.83 µM | [13] 1.03 µM | [14] 5.03 µM | [15] 1.75 µM | [16] 1.26 µM | [18] 4.27 µM | [19] 5.16 µM | [20] 4.51 µM
inactive: [1] | [8] | [9] | [10] | [11] | [17]
